Bioassay records from PubChem BioAssay.
Rows were chosen to be rich in hits. Some 9.3% of all compounds tested hit in one or more screens of this group.
VACV Venus inh = vaccinia inhibition (Venus reporter). Vaccinia virus Venus reporter expression, fluorescence. Potency, µM (series often up to 36.5 µM), without a hit: at the top dose activity change, negative = inhibition, actives largely listed as inhibitors. hit rate 0.46% among 330,000. AID 720580; calls by dose curve; tested in A549 cells; also: potency is read from the fitted curve at half-maximal effect; nearly all actives have a fitted effect of over 30% in size
FMDV antiviral = foot and mouth disease virus antiviral activity. Potency, µM (titrated, usually from 57.9 µM), inactives show at the highest dose activity change, negative = inhibition, usual class: inhibitors. hit rate 1.2% among 410,000. FMDV antiviral cell-based qHTS; calls by dose curve; tested in HEK293T cells; also: read-out not given here; potency is read from the fitted curve at half-maximal effect; nearly all actives have a fitted effect of over 45% in size
Sm TGR block = blocks Schistosoma mansoni thioredoxin glutathione reductase; Q962Y6; purified TGR, DTNB reduction, TNB absorbance 405 nm; Potency, µM (doses to about 114 µM), for the others: at the highest dose activity change, negative = inhibition, hits mostly inhibitors; hit rate 3% among 360,000; also: potency is read from the fitted curve at half-maximal effect; nearly all actives have a fitted effect of over 60% in size
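Kinetic colorimetric format: TGR-catalysed, NADPH-driven DTNB reduction monitored via TNB absorbance. Enzyme dispensed at 20 nM; compound exposure 15 min at room temperature before reaction start.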
HCV inhibitor = inhibitors of hepatitis C virus infection; hit rate 3.4% among 340,000; Potency, µM (titrated, usually from 41.8 µM), for inactives: at the top dose activity change, negative = inhibition, usual class: inhibitors; Huh7.5.1 HCVcc-Cre infection, luciferase reporter, 44 h; also: potency is read from the fitted curve at half-maximal effect
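HCVcc-Cre virus at an moi near 0.5 was added right after compound to cells cultured 4 h from seeding (1,000 cells/well). Luciferase activity was determined 44 h later, 15 min after substrate addition at RT.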
Vaccinia mCherry = vaccinia inhibition (mCherry reporter) | Vaccinia virus mCherry reporter infection, fluorescence | Potency, µM (highest dose often 36.5 µM), for inactives: at the highest dose activity change, negative = inhibition, actives largely listed as inhibitors | hit rate 0.63% among 310,000; calls by dose curve; tested in A549 cells; also: potency is read from the fitted curve at half-maximal effect; nearly all actives have a fitted effect of over 35% in size
HCMV inh = blocks human cytomegalovirus replication | HFF cells, HCMV-luciferase reporter, 72 h; stronger effect = lower value | hit rate 4.5% among 410,000 | activity change, negative = inhibition, % at 57.5 µM | AID 1259415; in the data active = activity change below about -60%; inconclusive = no clear call, values can overlap the other calls; inactive = above about -39%
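HFF cells seeded 16 h at 37C, treated with compounds, infected with luciferase-reporter HCMV at MOI 1 PFU/cell; luciferase read at 72 h post infection, normalized to buffer-only and Salinomycin controls.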
Numbers without * were called inactive; i = inactive; ? = inconclusive; · = no result given. Unless noted, calls follow the shape of the dose curve; as a rule, active = well fitted curve in the direction sought with a large enough effect; inconclusive = small, poorly fitted or top-dose-only effect, or another doubt; inactive = no such curve, though single readings can be large; an effect the other way counts as inactive or inconclusive. % is scaled to controls: 0 for no effect and ±100 for the full control effect.

SMILES | VACV Venus inh | FMDV antiviral | Sm TGR block | HCV inhibitor | Vaccinia mCherry | HCMV inh
O=C(c1cc(-n2cnnc2)ccc1Cl)N1CCN(c2nc(-c3ccccc3)cs2)CC1 | ? | ? | -3% | 10µM* | · | -13
COCC(=O)N1CCC2(CCCN(c3ccccn3)C2)CC1 | · | -12% | · | · | · | ·
Fc1ccc(NC(=S)NNc2ncc(C(F)(F)F)cc2Cl)c(F)c1 | -43% | -41% | -9% | 22µM* | -47% | -99*
CCn1c(Cc2c(C)[nH]c3ccccc23)nnc1SCC(=O)NCc1ccco1 | -2% | -14% | 0% | -18% | -18% | 23
CCC(CO)Oc1cc(NCc2ccc(Cl)cc2)c2ncn(C(C)C)c2c1 (centres undefined) | -19% | -27% | · | 2.2µM* | -24% | -18
Cc1ccccc1NC(=O)c1nc(S(C)(=O)=O)ncc1Cl | · | ? | ? | ? | · | -99*
COCCNc1nnnc2c1sc1nc(N3CCOCC3)c3c(c12)CC(C)(C)OC3 | 0% | -24% | -7% | ? | -3% | -20
CN(C[C@H](Cc1ccccc1)N(C[C@H](Cc1cccc2ccccc12)N(CCc1ccccc1)N=O)N=O)N=O | -14% | 7% | 35µM* | -1% | ? | 1
CCN(CC(=O)Nc1ccc(NC(C)=O)cc1)C(=O)c1ccccc1Sc1ccccc1C#N | · | -1% | 2% | 33% | · | ?
Fc1ccccc1NC(=S)Nc1cccc2cnccc12 | -5% | 13% | 40µM* | ? | -18% | 37
CC1CCN(CCCNC(=O)c2cc3sccc3n2C)CC1 | · | -4% | 0% | -4% | · | -15
N#CC(c1ccc(Cl)cc1)c1ccc(Cl)nn1 (centres undefined) | -15% | 6% | -6% | 2% | i | -82*
O=C(CCCN1C(=O)/C(=C/c2cccs2)SC1=S)Nc1cccc(O)c1 | ? | 0% | 13% | ? | i | -100*
COc1ccc(C2CC(=O)c3cnc(N4CCN(Cc5ccccc5)CC4)nc3C2)cc1 (centres undefined) | -22% | 22µM* | -20% | ? | -26% | -14
Cc1[nH]c2ccccc2c1C(c1c(C)[nH]c2ccccc12)c1c(C)[nH]c2ccccc12 | 27% | · | · | · | 13% | ·
CCOc1ccc(-c2nnc(SCC(=O)Nc3cc(F)ccc3F)o2)cc1 | -3% | 60% | -36% | · | -6% | ?
O=C(NCC1COc2ccccc2O1)C1CCN(S(=O)(=O)c2ccc(Cl)cc2)CC1 (centres undefined) | · | -25% | -7% | 11µM* | · | -8
COC(=O)c1[nH]c2cc(C)ccc2c1NC(=O)CN1CCOCC1 | 13% | 9% | 16% | 13% | -29% | -30
Cc1nc(SCC(=O)Nc2c(C)n(C)n(-c3ccccc3)c2=O)c2cnn(-c3ccccc3)c2n1 | · | ? | · | 25µM* | · | 57
COCCn1c(C)cc(C2=NNC(=Nc3ccccc3)SC2)c1C | -6% | -10% | -2% | ? | -8% | 16
CCCC(=O)Nc1nc(-c2ccc(Cl)s2)cs1 | · | 9% | 3% | ? | · | 105
Cc1ccc(C(C)C)c(OCC(=O)Nc2ccccc2N2CCN(C)CC2)c1 | ? | 32µM* | 4% | ? | · | -74*
CC(=O)NC(Cc1cccc(F)c1)C(=O)NC1CCN(C(=O)c2ccc(C)cc2)CC1 (centres undefined) | -9% | -4% | 0% | -4% | i | -18
O=S(=O)(c1ccc(Cl)cc1)N1CCN=C1SCc1cccnc1 | -26% | -2% | -5% | 17% | -16% | -75*
CC1CCN(C(=O)c2[nH]cnc2C(=O)Nc2ccon2)CC1 | -4% | 5% | 40µM* | 2% | -13% | 2
SMILES | VACV Venus inh | FMDV antiviral | Sm TGR block | HCV inhibitor | Vaccinia mCherry | HCMV inh
C[C@]12C(=O)N(c3cccc(F)c3)C(=O)N1[C@@H]1c3ccccc3OC[C@@H]1[C@H]2c1ccccc1 | -17% | -6% | -1% | ? | ? | -86*
COC(=O)N/N=C/c1ccc(-c2cccc(Cl)c2)o1 | -6% | 30% | -9% | -21% | -16% | 11
ON=C(CCc1ccccc1)c1ccccc1 | -13% | 30% | · | 14% | -16% | 82
Cc1oc(-c2ccc(Cl)cc2)nc1CN1CCC(C(=O)NCc2cccnc2)CC1 | · | -17% | -7% | 14µM* | · | ·
Cc1cc(N/N=C/c2cccc(F)c2)nc(NCc2ccccc2)n1 | ? | 6% | 12% | -23% | ? | 8
COc1cc2c(cc1OC)C(C(=O)N1CCOCC1)C(c1cccs1)N(C)C2=O (centres undefined) | · | 9% | -12% | 3% | · | -7
Cc1cc(N2CCN(C)CC2)nc2ccc(NC(=O)c3ccc(Br)o3)cc12 | · | 28% | 0% | ? | · | 29
COc1ccccc1Cc1nc2ccccc2nc1SCC(=O)N1CCCCC1 | -24% | 23% | 7% | · | -17% | 1
CCC(C)NC(=S)Nc1ccc(C(=O)OC)cc1 (centres undefined) | -5% | 19% | 9% | ? | -4% | -85*
Cc1ccc2nc(-c3ccccn3)c(N)n2c1 | 1% | 14µM* | · | · | i | 40
CC[n+]1c(/C=C(\C)OC)sc2ccccc21 | -8% | 1% | 21% | 1% | -11% | -18
COCC1CCCN(Cc2cn(Cc3ccccc3)nc2-c2cc3ccccc3o2)C1 (centres undefined) | -25% | -13% | 3% | ? | -21% | -78*
Cn1c(=O)c(-c2cc(F)cc(F)c2)nc2cncnc21 | · | -19% | · | · | · | ·
CN(C)S(=O)(=O)c1ccc(Cl)c(NC(=O)CSc2nc3ccccc3c(=O)n2CCCN2CCOCC2)c1 | -18% | -9% | -9% | ? | i | -31
C=C(C)CSc1nnc(-c2cccc(S(=O)(=O)N(C)C)c2)n1-c1cc(OC)ccc1OC | -1% | -13% | -1% | -23% | i | -71*
COc1ccc(NC(=O)c2c(NCc3ccc(N(C)C)cc3)sc3c2CCC3)cc1 | -2% | 11% | 32µM* | · | -3% | 28
CC(C)c1ccc(NC(=O)CCCN2C(=S)NC(C)(C)CC2C)cc1 (centres undefined) | -15% | 12% | 17% | -17% | i | -86*
Cc1ccccc1NC(=O)Cc1nc(COC(=O)c2ccc(Cl)c(S(N)(=O)=O)c2)cs1 | -12% | -4% | -1% | -29% | -17% | -25
Cc1ccc(S(=O)(=O)CCC(=O)Nc2ccccc2C)cc1 | -11% | 7% | 40µM* | 15% | -23% | 7
